The text below walks through data of PubChem BioAssay.

Test [1] can be described thus: P. berghei load reduction in hepatocytes – cell-based, HepG2, luciferase luminescence, HepG2 viability, primary screen (AID 624349; in the data active means parasite load remaining mostly below about 12%, no sharp cut-off; inactive means mostly above about 10%;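 further: 100% = mean of DMSO negative control wells on the same plate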). The note with it: P. berghei liver stage in HepG2, luciferase luminescence, concentration not given here; parasite load remaining: stronger effect = lower value; viability: measured here: HepG2 viability without parasites.
Test [2] can be described thus: Wnt pathway potentiators raising nuclear beta-catenin – imaging, WNT3A-conditioned medium, mouse C2C12, NPC library, primary screen (AID 1117326; in the data active means nuclear beta-catenin stimulation mostly above about 4.2%, no sharp cut-off; inactive means mostly below about 10%; further: reference of the scale not given here). To be noted: stronger effect = higher value.
Test [3] can be described thus: stimulators of insulin release from INS-1E, primary screen, cell-based, 5 mM glucose, NPC library (AID 1117329;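 active means compound raises insulin release from rat beta cells at 5 mM glucose, no numeric limit stated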; further: reference of the scale not given here). To be noted: rat INS-1E insulin secretion, at 10 µM, stronger effect = higher value.
Test [4] is described as follows: growth inhibition of GSK3B-pretreated HCT116 cells – cell-based, CellTiter-Glo, 0.2 to 20 µM (AID 1117336). The note with it: HCT116 viability after GSK3B inhibitor, at 20 µM, stronger effect = higher value.
The nature of test [5]: inhibition of endothelial tube formation, primary screen, imaging, VEGF stimulated, CD31 staining, tube area, NPC library (AID 1117340;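 active means compound that reduces growth-factor-driven endothelial tube area in a mixed cell culture, no cutoff stated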). To be noted: VEGF-stimulated ADSC/ECFC co-culture, at 10 µM, stronger effect = higher value.
Test [6] is described as follows: GLP1 release stimulators, primary, NCI-H716, NPC library (AID 1117341;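 active means compound raises GLP1 secretion from the human gut endocrine cells, with no numeric limit stated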; further: reference of the scale not given here). To be noted: NCI-H716 cells, at 10 µM, stronger effect = higher value.
The nature of test [7]: HCT116 colon cancer cell growth inhibition, primary screen, CellTiter-Glo luminescence, NPC library (AID 1117342;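 active means compounds that lower survival of HCT116 colon cancer cells in the luminescence readout, no numeric limit stated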). The note with it: at 20 µM (top of the series).
Test [8] is described as follows: reduced SW480 viability measured with CellTiter-Glo, NPC library, primary (AID 1117343;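 active means compounds that lower viability of the colon cancer cells in the luminescence readout, with no numeric limit stated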). To be noted: CellTiter-Glo luminescence; at 20 µM (top of the series).
Test [9] can be described thus: NPC library primary testing for decreased DLD-1 cell viability via CellTiter-Glo (AID 1117346;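 active means compounds that lower survival of DLD-1 colon cancer cells in the luminescence readout, no cutoff given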). To be noted: DLD-1 viability, CellTiter-Glo luminescence; at 20 µM (top of the series).
Test [10] is described as follows: viability loss with induced miR-34 in A549 – imaging, A549 dox-inducible miR-34, nuclei and caspase counts, primary screen (AID 1347080;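 active means compounds whose cell count with miR-34 switched on is under 0.7 times the count with it off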). To be noted: A549 miR-34 inducible, Hoechst nuclei count, 48 h.
Test [11] is described as follows: MELAS cybrid and Rieske KO viability enhancers – cell-based, MELAS cybrids, Rieske KO mouse fibroblasts, CellTiter-Glo, primary screen (AID 1508586;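 active means mean z-score across replicates of 1.96 or higher in either the MELAS or the Rieske mutant cell line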;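 further: z relative to plate mean and SD of compound and empty wells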). To be noted: low glucose.
Test [12] in a line: galactose survival enhancers in mitochondrial complex I cybrids – cell-based, galactose medium, ATP luminescence, primary screen (AID 1645843;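 active means z-score of at least 1.8 in each of two replicates, scored against plate mean and spread of sample wells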;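 further: positive z means more ATP and so rescue of galactose-driven cybrid death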). The note with it: complex I mutant cybrid cells, 72 h, stronger effect = higher value.
A short description of test [13]: compounds altering circadian rhythm period length – cell-based, LOPAC library, luminescence reporter (AID 2774; call rule not given here;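 further: values are relative to mean of DMSO wells on each plate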). To be noted: circadian reporter cells, at 7 µM, actives lie on both sides.
For test [14], the target named is NAD(+) hydrolase SARM1 (Homo sapiens) (UniProt Q6SZW1). Nature of the test: blocking NAD cleavage by SARM1 SAM-TIR – cell lysate, NAD-Glo luminescence (AID 1508614;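 active means compound whose remaining NAD level is above about 45 nM, limit read from the data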). The note with it: SAM-TIR HEK293T lysate NADase, at 1 µM, stronger effect = higher value.
NAD(+) hydrolase SARM1 (Homo sapiens), sequence (Q6SZW1 whole entry, looked up): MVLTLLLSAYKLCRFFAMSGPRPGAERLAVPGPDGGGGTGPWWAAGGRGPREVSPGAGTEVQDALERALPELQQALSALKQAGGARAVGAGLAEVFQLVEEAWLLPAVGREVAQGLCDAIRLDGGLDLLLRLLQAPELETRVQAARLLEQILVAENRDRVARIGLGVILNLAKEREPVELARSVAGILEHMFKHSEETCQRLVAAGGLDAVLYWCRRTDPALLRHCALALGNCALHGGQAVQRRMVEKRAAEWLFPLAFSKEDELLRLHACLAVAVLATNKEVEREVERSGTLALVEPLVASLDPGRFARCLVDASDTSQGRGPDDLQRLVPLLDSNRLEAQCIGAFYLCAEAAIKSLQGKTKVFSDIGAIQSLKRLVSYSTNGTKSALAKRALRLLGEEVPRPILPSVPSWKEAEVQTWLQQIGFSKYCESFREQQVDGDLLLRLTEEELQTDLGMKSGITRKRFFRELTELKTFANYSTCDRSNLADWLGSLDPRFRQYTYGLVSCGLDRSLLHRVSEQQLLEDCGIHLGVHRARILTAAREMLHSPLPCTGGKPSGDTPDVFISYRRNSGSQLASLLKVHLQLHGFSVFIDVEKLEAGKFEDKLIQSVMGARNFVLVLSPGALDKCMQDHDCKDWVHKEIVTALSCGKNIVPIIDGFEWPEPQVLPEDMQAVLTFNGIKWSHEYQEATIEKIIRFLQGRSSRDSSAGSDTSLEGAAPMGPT
Setting [15] is: stronger effect = lower value, cell number ratio, induced over uninduced.
Setting [16] is: measured here: relative caspase fold change +Dox/-Dox.
Where [17] appears, read: measured here: total cells with miR-34 induction, stronger effect = lower value.
The mark [18] stands for this setting: measured here: total cells without miR-34 induction.
Setting [19] is: MELAS cybrid survival, CellTiter-Glo 48 h, stronger effect = higher value.
The mark [20] stands for this setting: Rieske KO mouse fibroblast survival, CellTiter-Glo 72 h.

Where “and” joins values, the source holds several entries; their conditions need not be identical. Equal entries are not always repeated. Calls of active or inactive are those of the source.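 How the source made its calls, unless noted: active means compounds lowering colon cancer cell viability after pretreatment blocking the GSK3B kinase; inactive means the rest.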

As for `O=C1OC2(c3cc(Br)c(O)cc3Oc3c2cc(Br)c(O)[c]3[Hg])c2ccccc21` (stereo not drawn), the parasite load remaining in [1] was 65.8% (inactive). The viability in [1] is 84.8%. For the same compound, the nuclear beta-catenin stimulation in test [2] (at 10 µM) is 57.5% (active); in test [2] (stimulation, at 2 µM), 3.4%. The insulin secretion stimulation in test [3] is 7.2% (inactive). In [4], the viability decrease was 77.7% (active). Besides, the tube area decrease in test [5] was -234% (inactive). The GLP1 secretion stimulation in [6] is -1.4% (inactive). Besides, the inhibition of viability in test [7] is 52.1% (active). Further, the viability decrease (inhibition) is 11.7% (inactive) in test [8] and 38.2% (inactive) in test [9]. Moreover, the fold change was 0.885 (inactive) in test [10] (setting [15]) and 1.08 in test [10] (setting [16]). The results for the cell count in [10] (setting [17]) and in test [10] (setting [18]) were 9490 and 10700, respectively. The z-score was -0.831 (inactive) in [11] (setting [19]) and 0.0245 in test [11] (setting [20]).
For `CCC(C(N)=O)N1CCCC1=O` (stereo not drawn), the nuclear beta-catenin stimulation in [2] (at 10 µM) was -0.1% (inactive); in test [2] (stimulation, at 2 µM), -0.2%. The insulin secretion stimulation in test [3] is 1.4% (inactive). In [4], the viability decrease was -0.8% (inactive). Moreover, the tube area decrease in [5] was -18.3% (inactive). In addition, the GLP1 secretion stimulation in [6] is 0.6% (inactive). The inhibition of viability in [7] is -4.9% (inactive). For the same compound, the viability decrease (inhibition) is -0.6% (inactive) in [8] and -1.1% (inactive) in [9]. Also, the fold change in test [10] (stronger effect = lower value) is 0.925 (inactive) and 0.884 (inactive); in [10] (setting [16]), 1.53 and 10.7. Further, the cell count in test [10] (setting [17]) is 9780 and 8770; in [10] (setting [18]), 10600 and 9920. For the same compound, the z-score was 2 (active) in test [11] (setting [19]), 0.478 in test [11] (setting [20]) and 0.645 (inactive) in test [12].
In the case of `C[C@]12CCC(=O)C=C1CC[C@@H]1[C@@H]2CC[C@]2(C)C(=O)CC[C@@H]12`, the period change in test [13] is 0.09 h (inactive). Further, the nuclear beta-catenin stimulation is -0.1% (inactive) in test [2] (at 10 µM) and -1.6% in test [2] (stimulation, at 2 µM). For the same compound, the insulin secretion stimulation in test [3] is 2.4% (inactive). For the same compound, the viability decrease in [4] is 64.9% (active). The tube area decrease in [5] is -7% (inactive). The GLP1 secretion stimulation in test [6] is -2.7% (inactive). In addition, the inhibition of viability in test [7] is 68.5% (active). In addition, the viability decrease (inhibition) was 23.5% (inactive) in [8] and 45.9% (inactive) in test [9].
For `CCOc1cc(C=O)ccc1O`, the nuclear beta-catenin stimulation is -1.6% (inactive) in [2] (at 10 µM) and -0.8% in [2] (stimulation, at 2 µM). Besides, the insulin secretion stimulation in test [3] is 0.4% (inactive). The viability decrease in test [4] is 5.6% (inactive). Also, in test [5], the tube area decrease was 0.8% (inactive). For the same compound, the GLP1 secretion stimulation in test [6] is -3.6% (inactive). The inhibition of viability in test [7] is 6% (inactive). In addition, the figures for the viability decrease (inhibition) in test [8] and in test [9] were 6.9% (inactive) and -3% (inactive), respectively. Besides, the remaining NAD in test [14] was 10 nM (inactive).
For the compound `O=[N+]([O-])C(Br)(CO)CO`, the nuclear beta-catenin stimulation in [2] (at 10 µM) was 44.8% (active); in test [2] (stimulation, at 2 µM) it was 0%. Besides, the insulin secretion stimulation in test [3] was 20.2% (active). Further, the viability decrease in [4] was -19.2% (inactive). In test [5], the tube area decrease was 106% (active). The GLP1 secretion stimulation in [6] is -0.1% (inactive). Further, the inhibition of viability in [7] is 2.9% (inactive). Besides, the viability decrease (inhibition) in test [8] was 88.9% (active); in [9] it was 52.2% (active). For the same compound, the remaining NAD in test [14] is 51 nM (active).
In the case of `CC(C)NCC(O)c1ccccc1Cl` (stereo not drawn), the nuclear beta-catenin stimulation was -0.5% (inactive) in test [2] (at 10 µM) and 0.8% in test [2] (stimulation, at 2 µM). For the same compound, in test [3], the insulin secretion stimulation is 11.3% (inactive). The viability decrease in test [4] was -4.5% (inactive). Also, the tube area decrease in test [5] was 8.9% (inactive). For the same compound, in [6], the GLP1 secretion stimulation was 3.1% (inactive). In test [7], the inhibition of viability was 0.8% (inactive). In addition, the viability decrease (inhibition) was 23.3% (inactive) in test [8] and 9% (inactive) in test [9]. Moreover, the fold change in test [10] (setting [15]) is 0.961 (inactive); in [10] (setting [16]), 0.533. Besides, the cell count in test [10] (setting [17]) amounted to 8950; in [10] (setting [18]) it was 9320. Further, the z-score in test [11] (setting [19]) is -0.27 (inactive); in test [11] (setting [20]), -0.204.
